Bioassay records (PubChem)
Shown are actives, neighbours in structure and some others; about 18% of the full set was active somewhere.
GCN5L2 inh = qHTS Assay for Inhibitors of GCN5L2. GCN5L2 HAT assay, ThioGlo1 CoA-SH fluorescence. Potency, µM (titrated, usually from 58.9 µM), for the others: at the highest dose activity change, negative = inhibition, most hits filed as inhibitors. Histone acetyltransferase KAT2A (Homo sapiens), Q92830. hit rate 0.21% among 390,000
Target sequence (Q92830 whole entry, looked up): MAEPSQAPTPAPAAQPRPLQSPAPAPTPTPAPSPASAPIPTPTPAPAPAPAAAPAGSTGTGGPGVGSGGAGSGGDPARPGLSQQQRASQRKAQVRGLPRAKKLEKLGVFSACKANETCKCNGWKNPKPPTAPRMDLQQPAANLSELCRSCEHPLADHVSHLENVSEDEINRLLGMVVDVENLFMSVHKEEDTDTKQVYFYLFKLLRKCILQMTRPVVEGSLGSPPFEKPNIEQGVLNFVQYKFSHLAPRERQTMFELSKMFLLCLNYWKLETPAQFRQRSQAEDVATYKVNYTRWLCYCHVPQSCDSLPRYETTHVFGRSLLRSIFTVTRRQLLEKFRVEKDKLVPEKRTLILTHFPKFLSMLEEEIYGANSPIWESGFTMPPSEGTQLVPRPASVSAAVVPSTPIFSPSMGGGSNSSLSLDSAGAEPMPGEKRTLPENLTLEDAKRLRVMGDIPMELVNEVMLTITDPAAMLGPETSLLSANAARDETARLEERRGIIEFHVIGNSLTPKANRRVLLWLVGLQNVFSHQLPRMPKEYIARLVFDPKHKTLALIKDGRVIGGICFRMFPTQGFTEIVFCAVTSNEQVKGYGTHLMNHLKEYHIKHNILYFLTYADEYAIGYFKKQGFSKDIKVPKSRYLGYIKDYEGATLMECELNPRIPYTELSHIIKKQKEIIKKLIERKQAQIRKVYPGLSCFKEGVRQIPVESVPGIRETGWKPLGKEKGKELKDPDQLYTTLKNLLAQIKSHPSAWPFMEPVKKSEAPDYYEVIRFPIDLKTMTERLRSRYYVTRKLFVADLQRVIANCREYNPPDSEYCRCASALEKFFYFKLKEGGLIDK
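Free CoA generated was detected with ThioGlo1 (50uM) fluorescence at Ex340nm/Em540nm, read immediately and after 20 min at room temperature. Enzyme, 20 nM in HEPES pH 7.5 buffer, saw compounds 15 min before adding 75uM H3(1-25) peptide and 70uM acetyl-CoA.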
VDR inh = Inhibitors of the vitamin D receptor (VDR): qHTS. Vitamin D3 receptor (Homo sapiens), P11473. VDR-SRC2-3 peptide fluorescence polarization, 2 h. Potency, µM, inactives show max response, negative = inhibition, hits mostly inhibitors. hit rate 0.93% among 400,000
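Compounds are added to VDR with labelled SRC2-3 coactivator peptide and held 2 h at room temperature. Inhibition of the VDR–peptide interaction is then read as a change in fluorescence polarization.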
TDP1 inh = qHTS Assay for Inhibitors of Tyrosyl-DNA Phosphodiesterase (TDP1); hit rate 0.28% among 350,000; recombinant TDP1, AlphaScreen DNA substrate cleavage; Potency, µM (titrated, usually from 130 µM), for inactives: at the highest dose activity change, negative = inhibition, usual class: inhibitors; also: nearly all actives have a fitted effect of over 40% in size
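Recombinant human Tdp1 (E. coli-expressed, 1 nM final) preincubated with compounds 15 min at room temperature, then 5'-biotin/3'-phosphotyrosine-FITC DNA substrate (15 nM final) added for 5 min. AlphaScreen beads (10 ug/ml final) added 10 min; cleavage lowers signal.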
DT40 TDP1 no CPT = qHTS for Inhibitors of human tyrosyl-DNA phosphodiesterase 1 (TDP1): qHTS in cells in absence of CPT; DT40 Tdp1-/- hTDP1 cells, no CPT, ATP luminescence, 48 h; Potency, µM (top dose mostly 46.2 µM), without a hit: at the highest dose activity change, negative = growth inhibition, most hits filed as inhibitors; hit rate 15% among 420,000; also: nearly all actives have a fitted effect of over 55% in size
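Stably hTDP1-transfected Tdp1-null chicken DT40 cells were treated with library compounds minus camptothecin and grown for at least 48 hr at 37 °C, after which cellular ATP was quantified by luminescence.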
TDP1 cell CPT = qHTS for Inhibitors of human tyrosyl-DNA phosphodiesterase 1 (TDP1): qHTS in cells in presence of CPT. Potency, µM (series often up to 46.2 µM), without a hit: at the highest dose activity change, negative = growth inhibition, hits mostly inhibitors. chicken DT40 Tdp1-/-;hTDP1 cells + 20 nM CPT, ATP luminescence, 48 h. hit rate 12% among 420,000; also: nearly all actives have a fitted effect of over 55% in size
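Chicken DT40 Tdp1-/- cells complemented with human TDP1, 400 cells/well, exposed to compounds plus 20 nM camptothecin for at least 48 h at 37 C; viability read as ATP content by CellTiter-Glo luminescence.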
PLK1 PBD block = qHTS for Inhibitors of PLK1-PDB (polo-like kinase 1 - polo-box domain): Primary Screen. Serine/threonine-protein kinase PLK1 (Homo sapiens), P53350. Plk1 PBD binding of FITC phosphopeptide, fluorescence polarization. Potency, µM, for the others: max response, negative = inhibition, most hits filed as inhibitors. hit rate 2.8% among 360,000. AID 720504, 2013; also: series mostly up to about 57 µM; nearly all actives have a fitted effect of over 65% in size
Numbers without * were called inactive; ? = inconclusive; · = not tested or not shown; [ ] = dose if it differs, or a comment. Calls follow the shape of the dose curve; as a rule, active = well fitted curve in the direction sought with a large enough effect; inconclusive = small, poorly fitted or top-dose-only effect, or another doubt; inactive = no such curve, though single readings can be large; an effect the other way counts as inactive or inconclusive. % is scaled to controls: 0 for no effect and ±100 for the full control effect; potency is read from the fitted curve at half-maximal effect.

SMILES	GCN5L2 inh	VDR inh	TDP1 inh	DT40 TDP1 no CPT	TDP1 cell CPT	PLK1 PBD block
Cc1ccc(-c2nn(-c3ccccc3)cc2C=O)o1	-17%	2%	-6%	?	?	-26%
COc1cccc(-c2c(C(=O)N/N=C(\C)c3ccc(Cl)s3)nnn2-c2nonc2N)c1	17%	-5%	3%	-11%	-19%	2%
CCOC(=O)c1c(C)[nH]c(C)c1C(=O)COC(=O)[C@@H]1CCCN1S(=O)(=O)c1ccc(Cl)cc1	-9%	15%	-1%	13µM*	15µM*	0%
CCN(Cc1cccc(OC)c1)CC1CCCN(CCc2cccc(OC)c2)C1 (stereo not drawn)	-4%	18%	·	?	15µM*	1%
CCCC(=O)NC(=S)Nc1cccc(NC(=O)c2ccc(Cl)cc2Cl)c1	1%	-6%	7%	?	?	27µM*
Cc1ccccc1NC(=O)C(=O)Nc1ccccc1C	1%	-7%	3%	-4%	-28%	-4%
COc1cc(=O)n2c(c1C(=O)N(C)Cc1cscn1)CCN(Cc1ccc3c(c1)OCCO3)CC2	·	·	·	9%	20%	·
CNc1cc(OC)c(C(=O)N[C@H]2CCN(Cc3ccccc3)[C@H]2C)cc1Cl	·	·	·	12µM*	11µM*	·
Oc1ccc(C=Nc2cccc3ccccc23)c(O)c1	-6%	-2%	·	-18%	?	1%
O=C(O)c1ccc(CCCc2ccccc2)cc1	·	0%	·	-1%	-3%	-9%
C[n+]1ccc(/C=C/c2ccc3ccccc3c2)cc1	28µM*	?	7%	?	?	·
C=CCN(CC=C)Cc1cc(=O)oc2cc(OC)ccc12	·	·	·	?	?	4%
CC(C)N1CCC1(C)C(=O)Nc1ccc(-n2cccc2)cc1 (stereo not drawn)	·	·	·	?	15µM*	-7%
C/C(=N\n1c(C)nc2ccccc2c1=O)c1ccc(N)cc1	·	0%	·	18µM*	?	2%
COc1ccc(Cc2c(-c3ccc(F)cc3)nc3ccc(Br)cn23)c(C)c1	·	·	·	?	-29%	-1%
Cc1noc2ncnc(NCCc3ccccc3)c12	25%	4%	2%	6.5µM*	7.3µM*	·
CC(C)CO/N=C1/[C@H]2O[C@@H]2[C@@H](O)[C@H]2[C@H]1CCn1c(=O)n(C)c(=O)n12	·	·	2%[21 µM]	·	·	·
Cc1ccc[n+](CC(=O)c2ccc(-c3ccccc3)cc2)c1	-1%	-7%	0%	2%	-1%	1%
COc1cccc(OCCn2cc(C(C)=O)c3ccccc32)c1	-5%	8%	·	18µM*	12µM*	1%
Cc1ccc2c(CC(=O)Nc3cc(C(F)(F)F)ccc3Cl)coc2c1C	0%	8%	0%	-28%	-7%	·
Cc1nc2sccn2c1CN1CCOc2ccc(CN3C[C@@H](C)O[C@@H](C)C3)cc2C1	·	·	·	8.2µM*	10µM*	·
CC(C)OCc1cc(CN2CCN(c3cccc(C(F)(F)F)c3)CC2)c(O)c2ncccc12	1%	9%	13%	4.6µM*	4.6µM*	·
Cc1ccc(-c2noc(-c3ccc(NC4CCCC4)c([N+](=O)[O-])c3)n2)cc1	-5%	3%	3%	-15%	-29%	·
O=C(Oc1cccc([N+](=O)[O-])c1)N1CCCCC1	-2%	-2%	3%	-20%	-4%	-5%
Cc1cc(C)n(-c2nc3ccccc3nc2N2CCN(c3cccc(C(F)(F)F)c3)CC2)n1	?	-3%	-9%[12.3 µM]	?	18µM*	·
SMILES	GCN5L2 inh	VDR inh	TDP1 inh	DT40 TDP1 no CPT	TDP1 cell CPT	PLK1 PBD block
CCC(C)NC(=O)CSc1nc2n[nH]c(C)c2c(=N)n1-c1cc(Cl)ccc1C (stereo not drawn)	-5%	7%	0%	16µM*	?	·
CCN1C(=O)c2ccccc2S(=O)c2ccc(C(=O)N3CCCCCC3)cc21 (stereo not drawn)	-7%	5%	3%	?	?	2%
CC1CCCN(c2cc3c(cc2F)c(=O)c(S(=O)(=O)c2cccc(Cl)c2)cn3C)C1 (stereo not drawn)	-4%	5%	4%	23µM*	?	·
COc1cccc(/C=N/n2c(C)nc3ccccc3c2=O)c1O	-1%	-5%	1%	-15%	-6%	5%
N#CC1c2ccccc2-c2ccccc2N1C(=O)c1ccccc1 (stereo not drawn)	·	·	·	5.8µM*	5.8µM*	-2%
Cc1ccc(Cl)c2sc(N3CCN(C(=O)c4ccco4)CC3)nc12	-15%	-9%	4%	16µM*	?	-6%
COC(=O)[C@]1(CC(C)C)N[C@H](c2ccc(-c3ccc(C(C)=O)cc3)cc2)[C@@H]2C(=O)N(C)C(=O)[C@@H]21	1%	-20%	1%	?	-22%	1%
CCOc1ccc(-c2cnc3n2CCCCC3)cc1	1%	-12%	6%	-25%	?	4%
CCOC(=O)c1c(-c2ccccc2)oc2ccc(O)c(CN3CCCC3)c12	0%	41%	-3%	21µM*	23µM*	-6%
CCN1C/C(=C/c2ccc(OC)c(O)c2)C(=O)/C(=C/c2ccc(OC)c(O)c2)C1	2%	-30%	8%	12µM*	13µM*	3%
COc1ccc(C(=O)CSc2nn3c(=O)c(C(C)(C)C)nnc3s2)cc1	2%	-1%	2%	?	?	-8%
Cc1cscc1-c1nc(NCC2CC2)nc2ccsc12	·	·	·	?	?	-5%
CN(C)c1ccc(C(=S)NC2CCCCC2)cc1	-9%	?	1%	?	?	13µM*
O=S1(=O)Nc2c(ccc3cccnc23)-c2ccccc21	-13%	-9%	7%	1.5µM*	1.2µM*	-7%
CCOC(=O)c1c(N2C(=O)Nc3ccccc3N2O)sc2c1CCCC2	-3%	-6%	-1%	7%	3%	-22%
CCCCNc1nc(Oc2ccc(=O)n(-c3ccccc3)n2)nc(N(C)C)n1	0%	-2%	0%	?	?	·
CCC(c1nnnn1-c1ccc(OC)cc1)N1CCN(C/C=C/c2ccccc2)CC1 (stereo not drawn)	·	·	·	?	21µM*	0%
CNC(=O)c1nc(C)n(-c2ccc(Cl)cc2Cl)n1	2%	?	-1%	?	12µM*	3.8µM*
COc1ccc(CCC(=O)Nc2c(-c3ccc(N(C)C)cc3)[nH][nH]c2=O)cc1	·	·	·	-84%	?	21µM*
CC(C)(C)c1nnc2sc(SCC(=O)N3CCc4ccccc43)nn2c1=O	-3%	-12%	-1%	?	?	27µM*
O=C(C1CCC1)N1CCc2cc(S(=O)(=O)NCc3ccc(F)cc3)ccc21	-5%	-9%	2%	-26%	?	·
